# ChEMBL document CHEMBL1961873, “Compounds: GSK PKIS; Assays: Nanosyn kinase panel” (2012)
# Tests used:
# [1] = molecular target: PAS domain-containing serine/threonine-protein kinase (Homo sapiens) (UniProt Q96RG2); details: at 0.1 µM
# [2] = molecular target: PAS domain-containing serine/threonine-protein kinase (Homo sapiens) (UniProt Q96RG2); details: at 1 µM
# [3] = molecular target: Phosphorylase b kinase gamma catalytic chain, skeletal muscle/heart isoform (Homo sapiens) (UniProt Q16816); details: at 0.1 µM
# Phosphorylase b kinase gamma catalytic chain, skeletal muscle/heart isoform (Homo sapiens), sequence (Q16816 whole entry, looked up, canonical isoform): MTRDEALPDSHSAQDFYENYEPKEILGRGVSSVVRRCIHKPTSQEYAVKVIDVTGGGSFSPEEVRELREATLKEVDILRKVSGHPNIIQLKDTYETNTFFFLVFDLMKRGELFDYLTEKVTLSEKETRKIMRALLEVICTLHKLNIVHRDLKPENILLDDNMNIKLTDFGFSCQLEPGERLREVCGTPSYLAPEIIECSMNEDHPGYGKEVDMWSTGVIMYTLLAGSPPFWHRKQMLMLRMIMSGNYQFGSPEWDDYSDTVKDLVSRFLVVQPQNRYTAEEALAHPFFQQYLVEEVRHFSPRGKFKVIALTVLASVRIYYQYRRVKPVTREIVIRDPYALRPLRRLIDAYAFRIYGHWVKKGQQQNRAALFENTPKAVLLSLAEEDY
# [4] = molecular target: Phosphorylase b kinase gamma catalytic chain, skeletal muscle/heart isoform (Homo sapiens) (UniProt Q16816); details: at 1 µM
# [5] = molecular target: Phosphorylase b kinase gamma catalytic chain, liver/testis isoform (Homo sapiens) (UniProt P15735); details: at 0.1 µM
# [6] = molecular target: Phosphorylase b kinase gamma catalytic chain, liver/testis isoform (Homo sapiens) (UniProt P15735); details: at 1 µM
# [7] = molecular target: Serine/threonine-protein kinase pim-1 (Homo sapiens) (UniProt P11309); details: at 0.1 µM
# [8] = molecular target: Serine/threonine-protein kinase pim-1 (Homo sapiens) (UniProt P11309); details: at 1 µM
# [9] = molecular target: Serine/threonine-protein kinase pim-2 (Homo sapiens) (UniProt Q9P1W9); details: at 0.1 µM
# Serine/threonine-protein kinase pim-2 (Homo sapiens), sequence (Q9P1W9 whole entry, looked up): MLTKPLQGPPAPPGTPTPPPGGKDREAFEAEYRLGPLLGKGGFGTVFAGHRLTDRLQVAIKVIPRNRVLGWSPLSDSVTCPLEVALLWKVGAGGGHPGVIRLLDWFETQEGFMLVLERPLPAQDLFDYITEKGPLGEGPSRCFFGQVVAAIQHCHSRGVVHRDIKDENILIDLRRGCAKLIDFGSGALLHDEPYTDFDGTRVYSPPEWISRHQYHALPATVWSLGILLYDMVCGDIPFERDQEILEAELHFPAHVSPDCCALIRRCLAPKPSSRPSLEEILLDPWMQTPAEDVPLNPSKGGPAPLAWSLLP
# [10] = molecular target: Serine/threonine-protein kinase pim-2 (Homo sapiens) (UniProt Q9P1W9); details: at 1 µM
# [11] = molecular target: Serine/threonine-protein kinase pim-3 (Homo sapiens) (UniProt Q86V86); details: at 0.1 µM
# [12] = molecular target: Serine/threonine-protein kinase pim-3 (Homo sapiens) (UniProt Q86V86); details: at 1 µM
# [13] = molecular target: MAP kinase-activated protein kinase 5 (Homo sapiens) (UniProt Q8IW41); details: at 0.1 µM
# MAP kinase-activated protein kinase 5 (Homo sapiens), sequence (Q8IW41 whole entry): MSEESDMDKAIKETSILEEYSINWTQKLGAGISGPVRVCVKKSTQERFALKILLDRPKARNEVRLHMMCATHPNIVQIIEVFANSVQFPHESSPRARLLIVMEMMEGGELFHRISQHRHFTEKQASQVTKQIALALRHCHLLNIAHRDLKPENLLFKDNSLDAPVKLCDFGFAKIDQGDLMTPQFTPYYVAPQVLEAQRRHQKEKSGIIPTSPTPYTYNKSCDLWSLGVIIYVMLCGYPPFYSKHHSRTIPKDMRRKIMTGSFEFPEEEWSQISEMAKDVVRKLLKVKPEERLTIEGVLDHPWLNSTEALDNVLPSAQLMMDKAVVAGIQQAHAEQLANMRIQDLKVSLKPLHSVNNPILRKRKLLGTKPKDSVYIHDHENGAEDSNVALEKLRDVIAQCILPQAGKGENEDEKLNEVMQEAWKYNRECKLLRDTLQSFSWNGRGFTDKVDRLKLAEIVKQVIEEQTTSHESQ
# [14] = molecular target: MAP kinase-activated protein kinase 5 (Homo sapiens) (UniProt Q8IW41); details: at 1 µM
# [15] = molecular target: Serine/threonine-protein kinase SIK1 (Homo sapiens) (UniProt P57059); details: at 0.1 µM
# Serine/threonine-protein kinase SIK1 (Homo sapiens), sequence (P57059 whole entry): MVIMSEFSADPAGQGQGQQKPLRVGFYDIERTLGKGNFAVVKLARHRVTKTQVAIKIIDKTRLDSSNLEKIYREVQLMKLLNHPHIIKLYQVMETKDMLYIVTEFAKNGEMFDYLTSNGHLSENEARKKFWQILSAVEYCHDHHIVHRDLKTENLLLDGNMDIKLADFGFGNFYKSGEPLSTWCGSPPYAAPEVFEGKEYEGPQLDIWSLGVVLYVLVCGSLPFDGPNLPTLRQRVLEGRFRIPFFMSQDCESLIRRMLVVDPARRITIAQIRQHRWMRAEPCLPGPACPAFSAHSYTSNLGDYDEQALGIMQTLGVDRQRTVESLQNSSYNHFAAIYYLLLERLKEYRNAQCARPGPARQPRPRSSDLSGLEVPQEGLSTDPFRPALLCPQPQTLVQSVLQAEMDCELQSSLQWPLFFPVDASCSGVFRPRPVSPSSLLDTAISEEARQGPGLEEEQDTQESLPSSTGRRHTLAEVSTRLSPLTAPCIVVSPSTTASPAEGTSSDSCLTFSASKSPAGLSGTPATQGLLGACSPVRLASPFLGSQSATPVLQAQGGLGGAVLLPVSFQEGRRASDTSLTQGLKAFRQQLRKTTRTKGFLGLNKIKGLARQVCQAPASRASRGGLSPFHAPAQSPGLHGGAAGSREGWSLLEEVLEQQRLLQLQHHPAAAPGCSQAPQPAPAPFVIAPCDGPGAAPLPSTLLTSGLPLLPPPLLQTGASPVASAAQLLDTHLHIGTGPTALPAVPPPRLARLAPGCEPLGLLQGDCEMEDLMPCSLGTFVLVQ
# [16] = molecular target: Serine/threonine-protein kinase SIK1 (Homo sapiens) (UniProt P57059); details: at 1 µM
# [17] = molecular target: Serine/threonine-protein kinase SIK2 (Homo sapiens) (UniProt Q9H0K1); details: at 0.1 µM
# [18] = molecular target: Serine/threonine-protein kinase SIK2 (Homo sapiens) (UniProt Q9H0K1); details: at 1 µM
# [19] = molecular target: Serine/threonine-protein kinase TBK1 (Homo sapiens) (UniProt Q9UHD2); details: at 0.1 µM
# [20] = molecular target: Serine/threonine-protein kinase TBK1 (Homo sapiens) (UniProt Q9UHD2); details: at 1 µM
# [21] = molecular target: Testis-specific serine/threonine-protein kinase 1 (Homo sapiens) (UniProt Q9BXA7); details: at 0.1 µM
# [22] = molecular target: Testis-specific serine/threonine-protein kinase 1 (Homo sapiens) (UniProt Q9BXA7); details: at 1 µM
# [23] = molecular target: Testis-specific serine/threonine-protein kinase 2 (Homo sapiens) (UniProt Q96PF2); details: at 0.1 µM
# [24] = molecular target: Testis-specific serine/threonine-protein kinase 2 (Homo sapiens) (UniProt Q96PF2); details: at 1 µM
# [25] = molecular target: Casein kinase I isoform alpha (Homo sapiens) (UniProt P48729); details: at 0.1 µM
# [26] = molecular target: Casein kinase I isoform alpha (Homo sapiens) (UniProt P48729); details: at 1 µM
# [27] = molecular target: Casein kinase I isoform gamma-1 (Homo sapiens) (UniProt Q9HCP0); details: at 0.1 µM
# Casein kinase I isoform gamma-1 (Homo sapiens), sequence (Q9HCP0 whole entry, looked up, canonical isoform): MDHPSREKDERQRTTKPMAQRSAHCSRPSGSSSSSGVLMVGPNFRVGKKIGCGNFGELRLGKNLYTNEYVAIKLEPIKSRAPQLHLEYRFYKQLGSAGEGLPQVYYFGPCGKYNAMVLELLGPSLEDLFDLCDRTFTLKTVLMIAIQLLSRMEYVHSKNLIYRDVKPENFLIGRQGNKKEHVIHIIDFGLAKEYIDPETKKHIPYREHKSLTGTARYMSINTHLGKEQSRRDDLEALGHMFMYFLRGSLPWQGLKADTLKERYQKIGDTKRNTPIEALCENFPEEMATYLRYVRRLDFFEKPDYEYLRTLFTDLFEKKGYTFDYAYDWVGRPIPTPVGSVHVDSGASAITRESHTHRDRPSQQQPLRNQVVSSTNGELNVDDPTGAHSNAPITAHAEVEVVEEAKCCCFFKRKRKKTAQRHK
# [28] = molecular target: Casein kinase I isoform gamma-1 (Homo sapiens) (UniProt Q9HCP0); details: at 1 µM
# [29] = molecular target: Casein kinase I isoform gamma-2 (Homo sapiens) (UniProt P78368); details: at 0.1 µM
# Casein kinase I isoform gamma-2 (Homo sapiens), sequence (P78368 whole entry, looked up, canonical isoform): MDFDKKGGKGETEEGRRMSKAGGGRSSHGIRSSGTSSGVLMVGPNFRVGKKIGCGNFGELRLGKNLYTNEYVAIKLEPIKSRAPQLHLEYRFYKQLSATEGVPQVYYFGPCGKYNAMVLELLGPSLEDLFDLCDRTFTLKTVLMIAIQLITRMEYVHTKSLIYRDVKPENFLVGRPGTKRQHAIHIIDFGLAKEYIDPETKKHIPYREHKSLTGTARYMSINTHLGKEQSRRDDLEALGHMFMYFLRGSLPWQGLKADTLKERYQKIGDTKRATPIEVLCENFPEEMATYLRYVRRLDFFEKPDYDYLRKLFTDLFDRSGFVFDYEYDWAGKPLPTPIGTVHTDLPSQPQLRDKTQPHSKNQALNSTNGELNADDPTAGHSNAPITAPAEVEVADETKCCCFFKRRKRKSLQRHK
# [30] = molecular target: Casein kinase I isoform gamma-2 (Homo sapiens) (UniProt P78368); details: at 1 µM
# [31] = molecular target: Casein kinase I isoform gamma-3 (Homo sapiens) (UniProt Q9Y6M4); details: at 0.1 µM
# [32] = molecular target: Casein kinase I isoform gamma-3 (Homo sapiens) (UniProt Q9Y6M4); details: at 1 µM
# [33] = molecular target: Cyclin-dependent kinase 1 (Homo sapiens) (UniProt P06493); details: at 0.1 µM
# [34] = molecular target: Cyclin-dependent kinase 1 (Homo sapiens) (UniProt P06493); details: at 1 µM
# [35] = molecular target: Cyclin-dependent kinase 2 (Homo sapiens) (UniProt P24941); details: at 0.1 µM
# [36] = molecular target: Cyclin-dependent kinase 2 (Homo sapiens) (UniProt P24941); details: at 1 µM
# [37] = molecular target: Cyclin-dependent kinase 2 (Homo sapiens) (UniProt P24941); details: at 0.1 µM; remark: listed apart in the source
# [38] = molecular target: Cyclin-dependent kinase 2 (Homo sapiens) (UniProt P24941); details: at 1 µM; remark: listed apart in the source
# [39] = molecular target: T1, CDK3/Cyclin E (Homo sapiens) (UniProt P24864+Q00526); details: at 0.1 µM
# [40] = molecular target: T1, CDK3/Cyclin E (Homo sapiens); details: at 1 µM
# [41] = molecular target: Cyclin-dependent kinase 4 (Homo sapiens) (UniProt P11802); details: at 0.1 µM
# Cyclin-dependent kinase 4 (Homo sapiens), sequence (P11802 whole entry): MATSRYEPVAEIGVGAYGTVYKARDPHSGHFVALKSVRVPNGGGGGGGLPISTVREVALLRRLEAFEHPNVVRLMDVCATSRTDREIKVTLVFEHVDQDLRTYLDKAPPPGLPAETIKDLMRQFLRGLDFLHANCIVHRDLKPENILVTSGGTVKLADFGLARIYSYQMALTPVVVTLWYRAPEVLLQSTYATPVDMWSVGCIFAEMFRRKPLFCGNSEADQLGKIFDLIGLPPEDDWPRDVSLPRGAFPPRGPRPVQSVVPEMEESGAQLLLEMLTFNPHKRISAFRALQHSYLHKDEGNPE
# [42] = molecular target: Cyclin-dependent kinase 4 (Homo sapiens) (UniProt P11802); details: at 1 µM
# [43] = molecular target: Cyclin-dependent kinase 5 (Homo sapiens) (UniProt Q00535); details: at 0.1 µM
# [44] = molecular target: Cyclin-dependent kinase 5 (Homo sapiens) (UniProt Q00535); details: at 1 µM
# [45] = molecular target: Cyclin-dependent kinase 6 (Homo sapiens) (UniProt Q00534); details: at 0.1 µM
# [46] = molecular target: Cyclin-dependent kinase 6 (Homo sapiens) (UniProt Q00534); details: at 1 µM
# [47] = molecular target: Dual specificity protein kinase CLK2 (Homo sapiens) (UniProt P49760); details: at 0.1 µM
# [48] = molecular target: Dual specificity protein kinase CLK2 (Homo sapiens) (UniProt P49760); details: at 1 µM
# [49] = molecular target: Dual specificity protein kinase CLK3 (Homo sapiens) (UniProt P49761); details: at 0.1 µM
# [50] = molecular target: Dual specificity protein kinase CLK3 (Homo sapiens) (UniProt P49761); details: at 1 µM
# [51] = molecular target: Dual specificity tyrosine-phosphorylation-regulated kinase 1A (Homo sapiens) (UniProt Q13627); details: at 0.1 µM
# [52] = molecular target: Dual specificity tyrosine-phosphorylation-regulated kinase 1A (Homo sapiens) (UniProt Q13627); details: at 1 µM
# [53] = molecular target: Dual specificity tyrosine-phosphorylation-regulated kinase 1B (Homo sapiens) (UniProt Q9Y463); details: at 0.1 µM
# [54] = molecular target: Dual specificity tyrosine-phosphorylation-regulated kinase 1B (Homo sapiens) (UniProt Q9Y463); details: at 1 µM
# [55] = molecular target: Dual specificity tyrosine-phosphorylation-regulated kinase 2 (Homo sapiens) (UniProt Q92630); details: at 0.1 µM
# [56] = molecular target: Dual specificity tyrosine-phosphorylation-regulated kinase 2 (Homo sapiens) (UniProt Q92630); details: at 1 µM
# PAS domain-containing serine/threonine-protein kinase (Homo sapiens), sequence (Q96RG2 whole entry, the tested form may be a part, canonical isoform): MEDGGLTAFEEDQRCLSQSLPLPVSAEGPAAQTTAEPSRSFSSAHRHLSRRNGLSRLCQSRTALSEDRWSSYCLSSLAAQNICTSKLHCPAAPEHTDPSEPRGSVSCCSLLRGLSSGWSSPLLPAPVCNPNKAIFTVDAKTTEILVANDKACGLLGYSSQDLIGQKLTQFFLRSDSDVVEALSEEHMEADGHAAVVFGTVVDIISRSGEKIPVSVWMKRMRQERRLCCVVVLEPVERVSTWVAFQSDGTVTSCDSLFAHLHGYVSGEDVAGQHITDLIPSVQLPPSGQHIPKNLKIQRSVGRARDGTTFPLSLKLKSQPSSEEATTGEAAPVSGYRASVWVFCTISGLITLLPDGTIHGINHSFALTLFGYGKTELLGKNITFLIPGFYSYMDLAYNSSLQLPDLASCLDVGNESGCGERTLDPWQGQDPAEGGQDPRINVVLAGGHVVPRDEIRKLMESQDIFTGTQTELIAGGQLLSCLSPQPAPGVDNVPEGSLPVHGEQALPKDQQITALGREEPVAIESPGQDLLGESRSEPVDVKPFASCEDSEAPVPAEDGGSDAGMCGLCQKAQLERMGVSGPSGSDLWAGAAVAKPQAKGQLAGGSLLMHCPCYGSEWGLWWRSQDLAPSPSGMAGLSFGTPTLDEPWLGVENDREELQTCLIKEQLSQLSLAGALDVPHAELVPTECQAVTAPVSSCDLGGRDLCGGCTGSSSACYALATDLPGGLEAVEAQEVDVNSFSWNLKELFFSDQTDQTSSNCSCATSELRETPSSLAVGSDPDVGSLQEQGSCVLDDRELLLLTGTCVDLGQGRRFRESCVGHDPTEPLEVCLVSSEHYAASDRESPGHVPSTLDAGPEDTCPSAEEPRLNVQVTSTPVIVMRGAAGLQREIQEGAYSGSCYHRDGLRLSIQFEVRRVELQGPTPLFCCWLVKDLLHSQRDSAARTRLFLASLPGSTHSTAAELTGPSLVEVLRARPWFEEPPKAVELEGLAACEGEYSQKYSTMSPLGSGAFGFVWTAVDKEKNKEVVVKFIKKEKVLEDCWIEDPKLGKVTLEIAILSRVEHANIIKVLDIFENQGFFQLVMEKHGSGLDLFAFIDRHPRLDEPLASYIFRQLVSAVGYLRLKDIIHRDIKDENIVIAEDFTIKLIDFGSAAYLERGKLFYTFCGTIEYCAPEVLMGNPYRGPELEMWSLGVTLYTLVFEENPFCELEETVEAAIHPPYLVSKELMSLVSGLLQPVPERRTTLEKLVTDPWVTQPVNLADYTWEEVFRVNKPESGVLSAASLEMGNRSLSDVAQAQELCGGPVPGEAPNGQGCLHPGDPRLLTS
structure (smiles),measurement,setting,value
CNC(=O)Oc1cc(C)c(/C=C/c2cncc(C(=O)NC)c2)c(C)c1,inhibition,[1],0.86%
same,inhibition,[2],-0.55%
same,inhibition,[3],0.19%
same,inhibition,[4],3.49%
same,inhibition,[5],4.46%
same,inhibition,[6],1.16%
same,inhibition,[7],0.83%
same,inhibition,[8],1.46%
same,inhibition,[9],-0.21%
same,inhibition,[10],0.61%
same,inhibition,[11],-0.49%
same,inhibition,[12],0.47%
same,inhibition,[13],0.29%
same,inhibition,[14],-1.1%
same,inhibition,[15],46.9%
same,inhibition,[16],88.6%
same,inhibition,[17],7.72%
same,inhibition,[18],30.4%
same,inhibition,[19],2.75%
same,inhibition,[20],3.73%
same,inhibition,[21],1.39%
same,inhibition,[22],0.21%
same,inhibition,[23],1.46%
same,inhibition,[24],-0.8%
same,inhibition,[25],1.61%
same,inhibition,[26],3.51%
same,inhibition,[27],1.33%
same,inhibition,[28],2.91%
same,inhibition,[29],0.3%
same,inhibition,[30],2.73%
same,inhibition,[31],1.68%
same,inhibition,[32],4.49%
same,inhibition,[33],-0.06%
same,inhibition,[34],-0.3%
same,inhibition,[35],0.63%
same,inhibition,[36],-1.72%
same,inhibition,[37],1.5%
same,inhibition,[38],0.5%
same,inhibition,[39],0.33%
same,inhibition,[40],1.01%
same,inhibition,[41],0.95%
same,inhibition,[42],2.18%
same,inhibition,[43],0.2%
same,inhibition,[44],-0.43%
same,inhibition,[45],-2.38%
same,inhibition,[46],0.77%
same,inhibition,[47],1.89%
same,inhibition,[48],4.38%
same,inhibition,[49],0.33%
same,inhibition,[50],1.86%
same,inhibition,[51],-0.43%
same,inhibition,[52],6.77%
same,inhibition,[53],-0.07%
same,inhibition,[54],0.76%
same,inhibition,[55],2.64%
same,inhibition,[56],2.73%
